Test systems include SR leukemia; RPMI-8226 leukemia; OVCAR-8 ovarian; OVCAR-4 ovarian; SK-OV-3 ovarian; IGROV1 ovarian; OVCAR-3 ovarian; HS 578T breast; NCI/ADR-RES ovarian; OVCAR-5 ovarian.
Common to all, as to assay: NCI-60 one-dose screen, 48 h (100 = growth as untreated, 0 = no growth, -100 = all killed)
Settings in all cases: 10 µM unless noted

Molecules are shown by their SMILES. Compounds without any hit were thinned out: in the full panel of roughly 83,000, 20% have a hit.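 The test compound was applied at a single concentration to cells in 96-well plates for 48 hours, and percent growth was recorded.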 A number with no mark means an inactive call. Calls of active or inactive are those of the source. Rule for the calls: active = growth percent below 10; inactive = the rest.

In the case of `O=C1/C(=C\c2cccc3nccnc23)SC(=S)N1CCc1ccc(O)cc1`, the growth with SR leukemia is 92.1%; in the assay on RPMI-8226 leukemia, 83%; in the assay with OVCAR-8 ovarian, 99.1%; in the assay with OVCAR-4 ovarian, 89.4%; with SK-OV-3 ovarian, 110%; in the assay with IGROV1 ovarian, 95.4%. Further, the results for the growth with OVCAR-3 ovarian, in the assay with HS 578T breast and in the assay with NCI/ADR-RES ovarian were 101%, 95.4% and 96.9%, respectively.

With `CCOC(=O)C1=C(C)/C(=C\c2[nH]c(C)c(C(=O)OCC)c2C)N=C1C`, the growth is 11.9% in the assay with SR leukemia; 62.9% with RPMI-8226 leukemia; 61.5% in the assay with OVCAR-8 ovarian; 81.9% with OVCAR-4 ovarian; 84.4% in the assay with SK-OV-3 ovarian; 97% with IGROV1 ovarian. Also, the values for the growth in the assay with OVCAR-3 ovarian, in the assay on HS 578T breast and with NCI/ADR-RES ovarian were 21.7%, 103% and 88.9%, respectively.

As for `COC(=O)/C=C1/SC(=Nc2ccc([N+](=O)[O-])cc2)N(CCc2c[nH]c3ccc(O)cc23)C1=O`, the growth in the assay on SR leukemia is -22.5% (active); in the assay with RPMI-8226 leukemia, 8.49% (active); in the assay with OVCAR-8 ovarian, 38.4%; in the assay on OVCAR-5 ovarian, 86.4%; with OVCAR-4 ovarian it was 45.1%; with IGROV1 ovarian, 42.6%. Also, the growth in the assay with OVCAR-3 ovarian is 50.9%; in the assay with HS 578T breast, 47.5%; in the assay on NCI/ADR-RES ovarian, 43.9%.

Take `Cc1ccc(-c2nc(N3CCNCC3)c3oc(-c4ccc(C)cc4)nc3n2)cc1`: the growth is -49.2% (active) with SR leukemia; -49.1% (active) with RPMI-8226 leukemia; -69% (active) with OVCAR-8 ovarian; 11.9% in the assay on OVCAR-4 ovarian; 86.2% with SK-OV-3 ovarian; -77.1% (active) in the assay with IGROV1 ovarian. Further, the growth in the assay with OVCAR-3 ovarian is -94.6% (active); with HS 578T breast, 99.2%; with NCI/ADR-RES ovarian, -28.9% (active).

For the molecule `COc1cc(Cl)c(C)cc1NC(=O)c1cc2ccccc2cc1O`, the growth in the assay with SR leukemia was 8.6% (active); with RPMI-8226 leukemia it was 7.23% (active); in the assay on OVCAR-8 ovarian, 11.9%; in the assay on OVCAR-4 ovarian, 20.7%; in the assay with SK-OV-3 ovarian it was 14.8%; with IGROV1 ovarian, 11.9%. The growth is 6.37% (active) in the assay on OVCAR-3 ovarian, 23.8% with HS 578T breast and 0.336% (active) in the assay on NCI/ADR-RES ovarian.

`COc1ccc(-c2nc(-c3cn(C)c4ncccc34)cs2)cc1`: the growth is 12.2% [100 µM] with SR leukemia; -28.1% [100 µM] (active) with RPMI-8226 leukemia; 11.5% [100 µM] in the assay on OVCAR-8 ovarian; 1.57% [100 µM] (active) in the assay with OVCAR-4 ovarian; -3.58% [100 µM] (active) with SK-OV-3 ovarian; 17.9% [100 µM] in the assay with IGROV1 ovarian. Also, the figures for the growth in the assay with OVCAR-3 ovarian, in the assay with HS 578T breast and in the assay on NCI/ADR-RES ovarian were 17.9% [100 µM], 38.8% [100 µM] and 3.69% [100 µM] (active), respectively.

Turning to `O=S(=O)(NCCNc1nccc(-c2c(-c3cccc(O)c3)nc3occn23)n1)c1ccc(Br)cc1`, the growth in the assay on SR leukemia is 7.33% (active); with RPMI-8226 leukemia, 29.8%; with OVCAR-8 ovarian it was 31.3%; in the assay with OVCAR-4 ovarian it was 36.8%; in the assay on IGROV1 ovarian it was 4.48% (active); in the assay with OVCAR-3 ovarian, 36%. Further, the growth with HS 578T breast was 21.8%; with NCI/ADR-RES ovarian, 99.7%.

`CCn1c(-c2cc3c([nH]c4ccccc43)c(-c3cccc(O)c3)n2)n[nH]c1=S`: the growth in the assay with SR leukemia is -3.76% (active); with RPMI-8226 leukemia it was 19.3%; in the assay with OVCAR-8 ovarian, 40.8%; with OVCAR-4 ovarian, 54.8%; with SK-OV-3 ovarian it was 55.8%; with IGROV1 ovarian, 53.7%. The growth with OVCAR-3 ovarian was 28.9%; with HS 578T breast, 28.1%; in the assay on NCI/ADR-RES ovarian it was 64.8%.

Regarding `C=C1C(=O)O[C@H]2[C@H]1CC/C(CNC(=O)c1c[nH]c3ccc(F)cc13)=C\CC[C@@]1(C)O[C@@H]21`, the growth with SR leukemia is -28.2% (active); in the assay with RPMI-8226 leukemia, -20.8% (active); with OVCAR-8 ovarian it was -33.3% (active); in the assay with OVCAR-4 ovarian it was 49%; in the assay with SK-OV-3 ovarian it was 81.7%; with IGROV1 ovarian, 41.7%. The figures for the growth in the assay with OVCAR-3 ovarian, in the assay on HS 578T breast and in the assay on NCI/ADR-RES ovarian were -36.7% (active), 44% and 56.3%, respectively.

`COC(=O)c1nc(-c2ccccc2)oc1S(=O)(=O)NCC(c1ccc(Cl)cc1)N1CCOCC1` (stereo not given): the growth was 1.88% (active) with SR leukemia; 7.86% (active) in the assay on RPMI-8226 leukemia; 65% in the assay with OVCAR-8 ovarian; 77.7% in the assay with OVCAR-5 ovarian; 86.2% with OVCAR-4 ovarian; 61.1% in the assay with IGROV1 ovarian. Further, the growth was 35.1% with OVCAR-3 ovarian, 85.8% with HS 578T breast and 97.9% in the assay with NCI/ADR-RES ovarian.

Regarding `C=C1CC[C@@H]2[C@](C)(COC(C)=O)[C@H](OC(C)=O)CC[C@@]2(C)[C@@H]1CC(Nc1ccc(S(=O)(=O)NC(C)=O)cc1)C1=CCOC1=O` (stereo not given in full), the growth in the assay on SR leukemia was 2.08% (active); with RPMI-8226 leukemia it was -16.2% (active); in the assay with OVCAR-8 ovarian, -18.2% (active); in the assay with OVCAR-4 ovarian, 26.1%; with SK-OV-3 ovarian, 67.3%; in the assay on IGROV1 ovarian, -10% (active). In addition, the figures for the growth in the assay on OVCAR-3 ovarian, with HS 578T breast and in the assay with NCI/ADR-RES ovarian were -87.7% (active), 32.5% and 11.9%, respectively.

Turning to `CCOC(=O)c1c(C)nc2ccccc2c1/C=C/c1cccs1`, the growth in the assay with SR leukemia was 68.6%; in the assay with RPMI-8226 leukemia it was 50.7%; in the assay on OVCAR-8 ovarian, 74.8%; in the assay with OVCAR-4 ovarian, 40.4%; in the assay on SK-OV-3 ovarian, 75.9%; with IGROV1 ovarian, 72.1%. For the same molecule, the growth is 82.7% in the assay with OVCAR-3 ovarian, 98.9% with HS 578T breast and 43.5% with NCI/ADR-RES ovarian.

For `CC1=C2[C@@H](CC1)[C@]1(C)O[C@@](C3CCCCC3)(C[C@H]1OC(=O)CO)[C@H]2OC(=O)/C=C/c1ccccc1`, the growth in the assay with SR leukemia was 52.1%; with RPMI-8226 leukemia it was 58.5%; in the assay with OVCAR-8 ovarian, 5.17% (active); in the assay on OVCAR-4 ovarian, 92.9%; in the assay with SK-OV-3 ovarian it was 86%; with IGROV1 ovarian, 85.1%. Besides, the growth with OVCAR-3 ovarian is 85%; in the assay on HS 578T breast, -15.2% (active); with NCI/ADR-RES ovarian, -2.43% (active).

On to `Cc1ccc2nc(/C(C#N)=C(/CCCO)NC(Cc3ccccc3)C(=O)OCc3ccccc3)[nH]c(=O)c2c1` (stereo not given), for which the growth with SR leukemia is 92.3%; in the assay with RPMI-8226 leukemia it was 114%; in the assay with OVCAR-8 ovarian it was 120%; in the assay with OVCAR-4 ovarian, 125%; in the assay with SK-OV-3 ovarian, 106%; with IGROV1 ovarian, 127%. The results for the growth in the assay on OVCAR-3 ovarian, with HS 578T breast and in the assay with NCI/ADR-RES ovarian were 110%, 183% and 32.6%, respectively.

Values taken from PubChem BioAssay (NCI).
